From PubChem
DPM-DC inhibit = blocks S. pneumoniae diphosphomevalonate decarboxylase; purified DPM-DC, PK/LDH coupled NADH fluorescence; hit rate 0.49% among 65,000; calls only at 10 µM;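 active = the 320 compounds with the highest percent inhibition in the single-dose primary screen, excluding strongly autofluorescent ones, cut at about 32% in these data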;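 also: kinetic rate of NADH fluorescence loss reporting ADP formed by the decarboxylase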
Fluor 339 460 = intrinsic fluorescence of library compounds, ex339/em460 – biochemical, MLSMR library, data from DPM-DC assay, artefact control, profiling panel; compound autofluorescence, ex339/em460 nm, NADH buffer; active compounds read high; 1 = no-compound wells, NADH background; fluorescence fold increase at 10 µM; hit rate 5.5% among 65,000;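 active = at 10 µM, mean starting fluorescence two-fold or more over control wells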;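 also: signal is the first read of a kinetic run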
NADH enzymes = inhibitors of enzymes used to reach an NAD/NADH endpoint; coupled PK/LDH NADH assays, four targets; IC50, µM (top dose mostly 10 µM); hit rate 0.02% among 65,000; AID 774;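 active = single-dose screening hits from any of four coupled enzyme assays that gave an IC50 when retested across doses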;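 also: the DPM-DC format reads NADH fluorescence rather than 340 nm absorbance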
PMK inhibit = inhibitors of Streptococcus pneumoniae phosphomevalonate kinase | hit rate 0.49% among 65,000 | inhibition, % at 10 µM | purified PMK, PK/LDH-coupled NADH absorbance 340 nm;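 active = top-ranked compounds by inhibition in the single 10 µM screen, taking a fixed number of the strongest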
MK inhibit = S. pneumoniae mevalonate kinase inhibition; hit rate 0.48% among 65,000; inhibition, % at 10 µM; purified MK, PK/LDH-coupled NADH absorbance 340 nm; AID 555;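 active = ranked among the strongest by inhibition in the single 10 µM screen, a fixed top-ranked set picked for dose follow-up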
Abs 340nm = absorbance at 340 nm; compound absorbance at 340 nm, fold over control; fold change at 10 µM; 65,000 tested, under 10 active; AID 708;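 active = at 10 µM dose, initial 340 nm absorbance at least 2 fold that of control wells; inactive = change under 2 fold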;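 also: initial absorbance extrapolated from kinetic A340 decline of NADH oxidation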
Numbers stand for hits. Most compounds without a hit are left out; they make up all but 6.3% or so of the library.

Screening CC(=O)Nc1ccc(S(=O)(=O)N2CCN(c3nc(NC4CCCC4)c4ccccc4n3)CC2)cc1 returned Fluor 339 460 2.2, NADH enzymes inactive, PMK inhibit inactive, MK inhibit inactive and Abs 340nm inactive.
For Cc1ccc(C(=O)C(C)OC(=O)C2CC(=O)N(C3CCCCC3)C2)cc1 (configuration not stated) the results were DPM-DC inhibit inactive, Fluor 339 460 inactive, NADH enzymes inactive, PMK inhibit inactive, MK inhibit inactive and Abs 340nm inactive.
`O=C(O)CN(Cc1ccccc1)S(=O)(=O)c1ccc(F)cc1` gave DPM-DC inhibit inactive, Fluor 339 460 inactive, NADH enzymes inactive, PMK inhibit inactive, MK inhibit inactive and Abs 340nm inactive.
CCc1cc2c(=O)c(-c3nc4ccccc4n3C)coc2c(CN2CCN(C)CC2)c1O was read as DPM-DC inhibit inactive, Fluor 339 460 2.6, NADH enzymes inactive, PMK inhibit inactive, MK inhibit inactive and Abs 340nm inactive.
O=C(O)c1ccc(COCC(F)(F)C(F)F)o1 was read as DPM-DC inhibit inactive, Fluor 339 460 inactive, NADH enzymes inactive, PMK inhibit inactive, MK inhibit inactive and Abs 340nm inactive.
`O=c1c(-c2ccc(Cl)cc2)coc2c(CN3CCOCC3)c(O)ccc12` gave Fluor 339 460 2.2, NADH enzymes inactive, PMK inhibit inactive, MK inhibit inactive and Abs 340nm inactive.
`O=c1c2ccccc2nc(-c2ccccc2)n1CCN1CCOCC1` gave DPM-DC inhibit inactive, Fluor 339 460 inactive, NADH enzymes inactive, PMK inhibit inactive, MK inhibit inactive and Abs 340nm inactive.
COCCNC(=O)CSc1nc2cc(OC)c(OC)cc2c(=O)n1CCC1=CCCCC1 was read as DPM-DC inhibit inactive, Fluor 339 460 inactive, NADH enzymes inactive, PMK inhibit inactive, MK inhibit inactive and Abs 340nm inactive.
Screening Cc1nc2cc(NC(=O)NCc3ccco3)ccc2n1C returned DPM-DC inhibit active, Fluor 339 460 inactive, NADH enzymes inactive, PMK inhibit inactive, MK inhibit inactive and Abs 340nm inactive.
For Cc1nnc(SCC(=O)Nc2ncc(Cc3ccc(F)cc3)s2)n1N the results were DPM-DC inhibit inactive, Fluor 339 460 inactive, NADH enzymes inactive, PMK inhibit 44.0, MK inhibit inactive and Abs 340nm inactive.
`CCOc1ccc2nc(NCCNC(=O)C3CC3)c(C)cc2c1` gave Fluor 339 460 3.8, NADH enzymes inactive, PMK inhibit inactive, MK inhibit inactive and Abs 340nm inactive.
`COc1ccc(Oc2c(C)oc3c(CN(C)C)c(O)ccc3c2=O)cc1` gave Fluor 339 460 3.92, NADH enzymes inactive, PMK inhibit inactive, MK inhibit inactive and Abs 340nm inactive.
`Cc1c(-n2cc(C(=O)O)c(=O)c3cc(F)c(N4CCCC4)c(F)c32)c(=O)n(-c2ccccc2)n1C` gave DPM-DC inhibit inactive, Fluor 339 460 inactive, NADH enzymes inactive, PMK inhibit inactive, MK inhibit inactive and Abs 340nm inactive.
`CC(OC(=O)c1cc2sccc2n1C)C(=O)NCc1ccco1` (configuration not stated) gave DPM-DC inhibit inactive, Fluor 339 460 inactive, NADH enzymes inactive, PMK inhibit inactive, MK inhibit inactive and Abs 340nm inactive.
`COc1ccc(-n2nnnc2Sc2ccc(S(=O)(=O)N3CCOCC3)cn2)cc1` gave DPM-DC inhibit inactive, Fluor 339 460 inactive, NADH enzymes inactive, PMK inhibit inactive, MK inhibit inactive and Abs 340nm inactive.
Screening Cc1c(Cl)cccc1Nc1ccccc1C(=O)O returned DPM-DC inhibit inactive, Fluor 339 460 inactive, NADH enzymes inactive, PMK inhibit inactive, MK inhibit inactive and Abs 340nm inactive.
Screening CC1=C(C(=O)OC(C)C)C(c2cccnc2)C2=C(CCCC2=O)N1 (configuration not stated) returned Fluor 339 460 2.2, NADH enzymes inactive, PMK inhibit inactive, MK inhibit inactive and Abs 340nm inactive.
Screening Cc1ccc(-c2noc(CCC(=O)NCCN3CCOCC3)n2)cc1 returned DPM-DC inhibit inactive, Fluor 339 460 inactive, NADH enzymes inactive, PMK inhibit inactive, MK inhibit inactive and Abs 340nm inactive.
COc1ccc(-c2cc(-c3ccccc3)nc(N3CCCC3)n2)cc1OC was read as Fluor 339 460 2.22, NADH enzymes inactive, PMK inhibit inactive, MK inhibit inactive and Abs 340nm inactive.
`CCCC(=O)Nc1cc(OC)c(OC)cc1C(=O)O` gave DPM-DC inhibit inactive, Fluor 339 460 inactive, NADH enzymes inactive, PMK inhibit inactive, MK inhibit inactive and Abs 340nm inactive.
O=C1c2ccccc2NC(c2ccncc2)N1c1ccccn1 (configuration not stated) was read as Fluor 339 460 2.1, NADH enzymes inactive, PMK inhibit inactive, MK inhibit inactive and Abs 340nm inactive.
Screening CC(OC(=O)c1cc2sccc2n1C)C(=O)NCC1CCCO1 (configuration not stated) returned DPM-DC inhibit inactive, Fluor 339 460 inactive, NADH enzymes inactive, PMK inhibit inactive, MK inhibit inactive and Abs 340nm inactive.
For CC(C)=CCC/C(C)=C/CN(CC(C)O)CC(C)O (configuration not stated) the results were DPM-DC inhibit inactive, Fluor 339 460 inactive, NADH enzymes inactive, PMK inhibit inactive, MK inhibit 40.0 and Abs 340nm inactive.
For N#CCCN(Cc1cccnc1)C(=O)c1ccc(S(=O)(=O)N2CCOCC2)cc1 the results were DPM-DC inhibit inactive, Fluor 339 460 inactive, NADH enzymes inactive, PMK inhibit inactive, MK inhibit inactive and Abs 340nm inactive.
`O=C(O)CSc1nnc(-c2ccncc2)n1C1CCCCC1` gave DPM-DC inhibit inactive, Fluor 339 460 inactive, NADH enzymes inactive, PMK inhibit inactive, MK inhibit inactive and Abs 340nm inactive.
`COc1cccc(-c2nn(C)c3sc(C(=O)NCc4ccccn4)cc23)c1` gave Fluor 339 460 4.9, NADH enzymes inactive, PMK inhibit inactive, MK inhibit inactive and Abs 340nm inactive.
`Cc1cccc(OCC(O)Cn2c(-n3nc(C)cc3C)nc3c2c(=O)[nH]c(=O)n3C)c1` (configuration not stated) gave DPM-DC inhibit active, Fluor 339 460 2.9, NADH enzymes inactive, PMK inhibit inactive, MK inhibit inactive and Abs 340nm inactive.
`N#Cc1c(N)oc(-c2ccco2)c1-c1ccco1` gave Fluor 339 460 2.1, NADH enzymes inactive, PMK inhibit inactive, MK inhibit inactive and Abs 340nm inactive.
`Cc1ccc(-c2cc(-c3nnc(SCC(=O)N(C)CCC#N)n3N)c3ccccc3n2)cc1` gave Fluor 339 460 4.2, NADH enzymes inactive, PMK inhibit inactive, MK inhibit inactive and Abs 340nm inactive.
For CON(C)c1nc(OCCNC(=O)COc2ccc(Cl)cc2C)nc(N(C)C)n1 the results were DPM-DC inhibit inactive, Fluor 339 460 inactive, NADH enzymes inactive, PMK inhibit inactive, MK inhibit inactive and Abs 340nm inactive.
Cc1cccn2c(=O)c3cc(C#N)c(=NC(=O)c4ccncc4)n(CCCOC(C)C)c3nc12 was read as Fluor 339 460 3.6, NADH enzymes inactive, PMK inhibit inactive, MK inhibit inactive and Abs 340nm inactive.
`CCC(=O)N1CCN(c2ccccc2NC(=O)COc2ccccc2Cl)CC1` gave DPM-DC inhibit inactive, Fluor 339 460 inactive, NADH enzymes inactive, PMK inhibit inactive, MK inhibit inactive and Abs 340nm inactive.
